The nature of assay [1]: P-glycoprotein substrates identified in KB-3-1 adenocarcinoma cell line, qHTS therapeutic library screen (AID 1346986). Also: nearly all actives have a fitted effect of over 60% in size.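 Also: potency is for cytotoxicity meaning loss of cell viability.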 The essentials: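 Resistance attributable to P-gp was assessed by comparing AC50 in KB-8-5-11 with parental KB-3-1 and by tariquidar reversal. Cells were exposed 72 h and viability read by CellTiter-Glo.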
For orientation: In qHTS, concentration-response curves come from the screen itself.

The nature of assay [2]: P-glycoprotein substrates identified in KB-8-5-11 adenocarcinoma cell line, qHTS therapeutic library screen (AID 1346987). Also: nearly all actives have a fitted effect of over 65% in size. In outline: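 Steps: plate 500 KB-8-5-11 cells/well in DMEM + 10% FCS (colchicine removed); pin compounds in dose-response; incubate 72 h, 37 degree C, 5% CO2; add CellTiter-Glo, 5 min; read luminescence.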

“And” between values parts separate entries of the source, which are not always exact repeats. Identical values can stand only once. Inconclusive results are not listed. The source made the active and inactive calls. Calls follow the shape of the dose curve; as a rule, active = well fitted curve in the direction sought with a large enough effect; inconclusive = small, poorly fitted or top-dose-only effect, or another doubt; inactive = no such curve, though single readings can be large; an effect the other way counts as inactive or inconclusive.
Potency is read from the fitted curve at half-maximal effect.

On to `CC1(C)C2CC(OC3OC(COC4OCC(O)(CO)C4O)C(O)C(O)C3O)C1(C)CC2O` (stereo unspecified), for which the Potency result in assay [1] and in assay [2] was “inactive” in each case.

Take `COC(=O)C(C)C1CCC2(C)C(=O)C=CC(C)(O)C2C1O` (stereo unspecified): the Potency entry in assay [1] and in assay [2] was “inactive” throughout.

Regarding `CCOc1ccc(NC(=S)N2CCC(C(O)(c3ccccc3)c3ccccc3)CC2)cc1`, the Potency entry in assay [1] and in assay [2] was “inactive” each time.

For `CC1CCN(C(=O)CC#N)CC1N(C)c1ncnc2[nH]ccc12` (stereo unspecified), the Potency entry in assay [1] and in assay [2] was “inactive” throughout.

Take `CC(C)(O[C@@H]1O[C@H](CO)[C@@H](O)[C@H](O)[C@H]1O)C(OC(=O)/C=C\c1ccc(O)cc1)C(=O)OCc1ccc(O[C@@H]2O[C@H](CO)[C@@H](O)[C@H](O)[C@H]2O)cc1` (stereo partly specified): the Potency result in assay [1] and in assay [2] was “inactive” in each case.

In the case of `C=C1C[C@]23C[C@H]1CC[C@H]2C1=C[C@H]2OC(=O)[C@@](C)([C@H]1[C@@H]3C(=O)O)[C@H]2O`, the Potency result in assay [1] and in assay [2] was “inactive” each time.

Regarding `O=C(NOCC(O)CO)c1ccc(F)c(F)c1Nc1ccc(I)cc1F` (stereo unspecified), the Potency entry in assay [1] and in assay [2] was “inactive” each time.

As for `COc1cc(/C=C/C=O)cc(OC)c1O[C@@H]1O[C@H](CO)[C@@H](O)[C@H](O)[C@H]1O`, the Potency entry in assay [1] and in assay [2] was “inactive” each time.

As for `CC(C)=CCC/C(C)=C/CCC1(C)Oc2c(c(O)cc3c2CN(C(CCC(=O)O)C(=O)O)C3=O)CC1O` (stereo unspecified), the Potency entry in assay [1] and in assay [2] was “inactive” in each case.

Regarding `CC1=CC2C(CC1OC1OC(CO)C(O)C(O)C1O)C(C)CC(=O)C2C(C)C` (stereo unspecified), the Potency result in assay [1] and in assay [2] was “inactive” each time.

Turning to `C=C[C@@H]1[C@H](O[C@@H]2O[C@H](CO)[C@@H](O)[C@H](O)[C@H]2O)OC=C(C(=O)O)[C@H]1CCOC(=O)/C=C/c1ccc(O)c(O)c1`, the Potency entry in assay [1] and in assay [2] was “inactive” in each case.

As to `CCCn1c(=O)c2[nH]c(-c3ccc(OCC(=O)O)cc3)nc2n(CCC)c1=O`, the Potency entry in assay [1] and in assay [2] was “inactive” in each case.

Turning to `OC1CCC(Nc2ncc3nc(Nc4c(F)cc(F)cc4F)n([C@H]4CCOC4)c3n2)CC1` (stereo partly specified), the Potency entry in assay [1] and in assay [2] was “inactive” throughout.

As to `CC(=O)O[C@H]1CC[C@@]2(C)C(CC[C@@H](C)[C@]23Cc2c(O)cc4c(c2O3)CN([C@@H](CCC(=O)O)C(=O)O)C4=O)C1(C)C` (stereo partly specified), the Potency entry in assay [1] and in assay [2] was “inactive” each time.

With `COC(=O)C1=CO[C@@H](O[C@@H]2O[C@H](CO)[C@@H](O)[C@H](O)[C@H]2O)[C@@H]2C(COC(C)=O)=C[C@H](O)[C@H]12`, the Potency entry in assay [1] and in assay [2] was “inactive” each time.

On to `CC(C)C1=CC2C(CC[C@]2(C)O)[C@](C)(O)CC1` (stereo partly specified), for which the Potency entry in assay [1] and in assay [2] was “inactive” each time.

As to `C=C(C(=O)O)C1CC2=C(C)CCCC2(C)C[C@@H]1O` (stereo partly specified), the Potency result in assay [1] and in assay [2] was “inactive” throughout.

Consider `NC(=O)[C@H](O[C@@H]1O[C@H](CO)[C@@H](O)[C@H](O)[C@H]1O)c1ccccc1`, for which the Potency result in assay [1] and in assay [2] was “inactive” throughout.

Regarding `O=c1[nH]ccc2cc(OC3CCNCC3)ccc12`, the Potency result in assay [1] and in assay [2] was “inactive” in each case.

Take `OC[C@H]1O[C@@H](Oc2ccccc2)[C@H](O)[C@@H](O)[C@@H]1O`: the Potency entry in assay [1] and in assay [2] was “inactive” each time.

For `CC1(C)CC[C@@]2(C(=O)O[C@@H]3O[C@H](CO)[C@@H](O)[C@H](O)[C@H]3O)C(C1)C1=CCC3[C@@]4(C)CC[C@@H](O[C@@H]5O[C@H](C(=O)O)[C@@H](O[C@@H]6OC[C@@H](O)[C@H](O)[C@H]6O)[C@H](O[C@@H]6OC[C@](O)(CO)[C@H]6O)[C@H]5O)C(C)(C)C4CC[C@@]3(C)[C@]1(C)C[C@H]2O` (stereo partly specified), the outcome in assay [1] and in assay [2] was “inactive [at 9.29 µM]” each time.

In the case of `O=C(O)[C@@H]1C[C@H]2C[C@@H](CCc3nn[nH]n3)CC[C@H]2CN1`, the Potency result in assay [1] and in assay [2] was “inactive” in each case.

For `CC1C(OC(=O)c2ccccc2)C(O)C2C(C(=O)O)=COC(OC3OC(CO)C(O)C(O)C3O)C12` (stereo unspecified), the Potency entry in assay [1] and in assay [2] was “inactive” in each case.

Turning to `C[C@@H]1C[C@H]2O[C@@H]2/C=C\C=C\C(=O)Cc2c(Cl)c(O)cc(O)c2C(=O)O1`, the Potency in assay [1] was 2860 nM (active); in assay [2], 438 nM (active) and 5.7 µM (active).

Take `OC[C@H]1O[C@@H](Oc2cc(O)c3c(c2)O[C@@H](c2ccc(O)cc2)[C@H](O)C3)[C@H](O)[C@@H](O)[C@@H]1O`: the Potency entry in assay [1] and in assay [2] was “inactive” each time.

In the case of `C=C1C(=O)OC2CC(C)=C(C(C)CCCO)C(O)C12` (stereo unspecified), the Potency result in assay [1] and in assay [2] was “inactive” throughout.

With `O=C(c1ccc2nccnc2c1)N1CCCCC1`, the Potency result in assay [1] and in assay [2] was “inactive” throughout.

With `CCCOC(c1cc2nccc(C(=O)O)c2[nH]1)c1ccccc1Cl` (stereo unspecified), the Potency entry in assay [1] and in assay [2] was “inactive” in each case.

(Values after PubChem BioAssay (NCATS).)
